Experimental findings from PubChem BioAssay (EPA / NIEHS) are described below.

Results filed as inconclusive are left out. The source holds several records for some structures; these can differ, active in one and inactive in another. Calls of active or inactive are those of the source. The calls were made as follows: active = hit-call score of the fitted dose curve at least 0.9, where 1 is the maximum; inconclusive = response in the unintended direction; inactive = score below 0.9.

Chain of Estrogen receptor (Homo sapiens) (P03372 whole entry, looked up, the tested form may be a part): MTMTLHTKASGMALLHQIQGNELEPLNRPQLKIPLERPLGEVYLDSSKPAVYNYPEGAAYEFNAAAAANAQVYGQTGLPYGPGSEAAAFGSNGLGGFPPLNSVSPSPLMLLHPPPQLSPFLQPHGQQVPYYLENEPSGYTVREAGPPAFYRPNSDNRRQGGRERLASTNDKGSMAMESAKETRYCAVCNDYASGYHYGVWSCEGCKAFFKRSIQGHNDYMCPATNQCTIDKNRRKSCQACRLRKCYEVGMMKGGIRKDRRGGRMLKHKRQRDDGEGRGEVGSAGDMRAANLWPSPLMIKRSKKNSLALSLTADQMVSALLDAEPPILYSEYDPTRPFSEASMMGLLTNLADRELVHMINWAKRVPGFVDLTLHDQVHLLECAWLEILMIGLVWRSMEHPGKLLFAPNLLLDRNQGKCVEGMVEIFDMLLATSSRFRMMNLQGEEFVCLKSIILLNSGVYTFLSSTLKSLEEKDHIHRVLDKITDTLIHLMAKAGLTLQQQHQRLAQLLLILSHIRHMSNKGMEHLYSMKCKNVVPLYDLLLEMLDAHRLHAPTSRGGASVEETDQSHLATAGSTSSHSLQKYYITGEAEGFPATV

This assay concerns the target Estrogen receptor (Homo sapiens) (UniProt P03372). The experiment in a line: ATG_ERa_TRANS: Attagene TRANS-FACTORIAL HepG2 Assay for human Estrogen Receptor alpha (ERa) (AID 2282970). To be noted: HepG2 Attagene TRANS ERa GAL4 reporter, mRNA. As for the experimental part:
ATG_TRANS is a cell-based, multiplexed-readout assay that uses HepG2, a human liver cell line, with measurements taken at 24 hours after chemical dosing in a 24-well plate.ATG_ERa_TRANS is one of 30 assay component(s) measured or calculated from the ATG_TRANS assay. It is designed to make measurements of mRNA induction, a form of inducible reporter, as detected with fluorescence intensity signals by Reverse transcription polymerase chain reaction (RT-PCR) and Capillary electrophoresis technology.Data from the assay component ATG_ERa_TRANS was analyzed into 1 assay endpoint. This assay endpoint, ATG_ERa_TRANS, was analyzed in the positive analysis fitting direction relative to DMSO as the negative control and baseline of activity. Using a type of inducible reporter, measures of mRNA for gain-of-signal activity can be used to understand the reporter gene at the transcription factor-level as they relate to the gene ESR1. Furthermore, this assay endpoint can be referred to as a primary readout, because this assay has produced multiple assay endpoints where this one serves a reporter gene function. To generalize the intended target to other relatable targets, this assay endpoint is annotated to the nuclear receptor intended target family, where the subfamily is steroidal.
Human liver HepG2 cells are transiently transfected with multiple reporter transcription units (MRTUs) in 6-well plates using FuGene 6 reagent (Roche; 3 ml FuGene/1 mg DNA). The MRTU constructs are regulated by a cis-regulating element (promoter). […] A major difference between the CIS and TRANS system is that in CIS activities of endogenous TFs are measured, whereas the TRANS assay evaluates changes in activities of exogenous, chimeric NR-Gal4 proteins. […] At the end of 24 hour incubation, total RNA was isolated using TriZol reagent (Invitrogen). The isolated RNA is then reverse-transcribed using oligo(dT) primer and Mo-MLV reverse transcriptase (Invitrogen) with DNAse I (Ambion) treatment for 30 min. The one-tenth of the produced cDNA was amplified by PCR using Taq DNA polymerase (Invitrogen) and two reporter sequence-specific primers. The PCR products were fluorescently labeled by primer extension with 6-arboxyfluorescein (6-FAM) 5'-labeled reporter sequence-specific primer (2 min at 95 C, 20 s at 68 C and 10 min at 72 C) and these products were digested with 5U of HpaI (New England Biolabs) for 2h at 37 C. […] The raw capillary electrophoresis data was processed using Attagraph software (Attagene).
As for `FC(F)=C(F)C(F)(F)C(F)(F)C(F)(F)C(F)F`, the outcome was inactive.

A word on the AC50: it is the concentration at which the activity in the assay is half-maximal. For `CC1CCC(CO)CC1` (stereo not given), the compound was called inactive and the AC50 is 62.4 µM (active).

On to `O=C1c2ccc(O)c(O)c2C(=O)c2c(O)ccc(O)c21`, for which the AC50 was 4.53 µM (active).

For the compound `C=COC(=O)C(C)(C)CCCCCC`, the AC50 was 41 µM (active).

In the case of `O=S(=O)(O)C(F)(F)C(F)(F)C(F)(F)C(F)(F)C(F)(F)C(F)(F)C(F)(F)C(F)(F)C(F)(F)C(F)(F)F`, the result was inactive.

For the compound `O=C1c2ccccc2C(=O)c2c(O)c(O)cc(O)c21`, the AC50 was 4.9 µM (active).

On to `O=CC(F)(F)C(F)(F)C(F)(F)C(F)F`, for which the compound was classed as inactive.

On to `O=C(O)C(F)(F)OC(F)(F)C(F)(F)OC(F)(F)C(F)(F)OC(F)(F)C(F)(F)C(F)(F)C(F)(F)F`, for which the compound was called inactive and the AC50 was 26 µM (active).

On to `CC(C)(O)C(=O)c1ccccc1`, for which the call was inactive.

In the case of `Cc1ccccc1C(OCCN(C)C)c1ccccc1` (stereo not given), the result was inactive.

In the case of `Clc1ccc(Nc2nnc(Cc3ccncc3)c3ccccc23)cc1`, the compound was called inactive.

Turning to `FC(F)(F)C1(F)C(F)(F)C(F)(F)C(F)(F)C(F)(C(F)(F)F)C1(F)F` (stereo not given), the compound was classed as inactive.

On to `CC(C)(C)c1ccc(CCC=O)cc1`, for which the AC50 is 74 µM (active).

Consider `CCCCC(CC)C(=O)OCCOCCOCCOCCOC(=O)C(CC)CCCC` (stereo not given), for which the compound was classed as inactive.

Consider `CCN(CCC#N)c1ccccc1`, for which the result was inactive.

As for `CCCCCCOC(=O)c1ccc(O)cc1`, the AC50 is 3.24 µM (active).

Regarding `CCCCCCCC(OC)OC`, the call was inactive.

For `C=CC(=C)CC/C=C(\C)CCC=C(C)C`, the call was inactive.

`Nc1cc(Cl)c(-c2cc(Cl)c(N)cc2Cl)cc1Cl`: the call was inactive.

Consider `CCOC(OCC)C(=O)c1ccccc1`, for which the AC50 is 32.2 µM (active).

With `C=CCOCC(CO)(CO)CO`, the compound was classed as inactive.

Take `CCC(=O)O`: the compound was classed as inactive.

Take `O=P(O)(O)CCC(F)(F)C(F)(F)C(F)(F)C(F)(F)C(F)(F)C(F)(F)F`: the call was inactive.

On to `C=CC(=O)OCCC(F)(F)C(F)(F)C(F)(F)C(F)(F)C(F)(F)C(F)(F)C(F)(F)C(F)(F)F`, for which the AC50 was 11 µM (active).

With `O=c1cc(-c2ccccc2)oc2ccc3ccccc3c12`, the AC50 is 2.05 µM (active) and the outcome was inactive.

As to `COc1ccccc1NC(=O)c1cc2ccccc2cc1O`, the compound was called inactive.

Turning to `O=C(CC(=O)C(F)(F)C(F)(F)C(F)(F)F)c1cccs1`, the compound was called inactive.

In the case of `CCN(CC)CC`, the result was inactive.

With `COc1cccc(O)c1`, the result was inactive.

Turning to `C/C=C/C(=O)C1=C(C)CCCC1(C)C`, the call was inactive.

`O=C(C=C(O)C(F)(F)F)C(F)(F)F`: the compound was classed as inactive.

Take `CCOC=O`: the AC50 was 59.7 µM (active).

`CCOCCOCC`: the compound was called inactive.

For the compound `Oc1c(Cl)ccc(Cl)c1Cl`, the compound was called inactive.

Turning to `c1cc[nH]c1`, the call was inactive.

Regarding `Oc1ccc(Cc2ccccc2O)cc1`, the AC50 is 3.65 µM (active).

Turning to `CN(CCO)S(=O)(=O)C(F)(F)C(F)(F)C(F)(F)C(F)(F)C(F)(F)C(F)(F)C(F)(F)C(F)(F)F`, the result was inactive.
